Assay results from PubChem BioAssay (NCI).
The panel holds about 83,000 compounds, 20% with a hit somewhere; the sample as a whole holds those more often.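 Method: cells in 96-well plates; compound added at one concentration; 48 h incubation; percent growth measured; values under 10 scored active.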 Values without a mark were called inactive. The source made the active and inactive calls.

Assays:
Test in all cases: NCI-60 one-dose screen, 48 h (100 = growth as untreated, 0 = no growth, -100 = all killed)
Conditions in all cases: 10 µM
DU-145 prostate = tested on: DU-145 prostate
K-562 leukemia = tested on: K-562 leukemia
MALME-3M melanoma = tested on: MALME-3M melanoma
MDA-MB-231 breast = tested on: MDA-MB-231 breast
RXF 393 renal = tested on: RXF 393 renal
SF-268 CNS = tested on: SF-268 CNS
SF-295 CNS = tested on: SF-295 CNS
SF-539 CNS = tested on: SF-539 CNS
UACC-257 melanoma = tested on: UACC-257 melanoma
M14 melanoma = tested on: M14 melanoma

| SMILES | growth (DU-145 prostate) | growth (K-562 leukemia) | growth (MALME-3M melanoma) | growth (MDA-MB-231 breast) | growth (RXF 393 renal) | growth (SF-268 CNS) | growth (SF-295 CNS) | growth (SF-539 CNS) | growth (UACC-257 melanoma) | growth (M14 melanoma) |
| --- | --- | --- | --- | --- | --- | --- | --- | --- | --- | --- |
| Cc1nc2ccc(-n3c(-c4ccc(Cl)cc4)nc4ccccc4c3=O)cc2n1Cc1ccccc1 | 95.2% | 85.6% | 89.4% | 88.1% | 104% | 92.4% | 90.2% | 96.8% | 78.2% | 95.1% |
| C=CCc1cc(Nc2c3ccc(Cl)cc3nc3ccc(OC)cc23)cc(CN(CC)CC)c1O | 20.5% | 3.36% (active) | 2.15% (active) | 0.676% (active) | 32.1% | 23% | -2.05% (active) | 21.2% | 4.74% (active) | 19.8% |
| Cc1nc2scc(-c3ccc(Cl)cc3)n2c(=O)c1CCN1CCOCC1 | 115% | 80.6% | 100% | 78.3% | 118% | 102% | 70.7% | 100% | 108% | 97.8% |
| NC1CCC(Nc2nc(NCc3cc(Cl)ccc3O)c3ncn(C4CCCC4)c3n2)CC1 (stereo not given) | 0.994% (active) | -23.3% (active) | -65.5% (active) | -16.7% (active) | -58.9% (active) | -23.1% (active) | -5.72% (active) | -62.4% (active) | -58.9% (active) | -71.6% (active) |
| COc1cccc(-c2nnc(COc3ccc(-c4nc5ccccc5[nH]4)cc3OC)o2)c1 | 98.9% | 55.5% | 89.9% | 91.7% | 104% | 103% | 101% | 104% | 109% | 103% |
| Nc1ccn([C@@H]2O[C@H](COP(=O)(O)O[C@@H]3C[C@H](n4cc(F)c(=O)[nH]c4=O)O[C@@H]3COP(=O)(O)O[C@@H]3C[C@H](n4cc(F)c(=O)[nH]c4=O)O[C@@H]3COP(=O)(O)O[C@@H]3C[C@H](n4cc(F)c(=O)[nH]c4=O)O[C@@H]3COP(=O)(O)O[C@@H]3C[C@H](n4cc(F)c(=O)[nH]c4=O)O[C@@H]3COP(=O)(O)O[C@@H]3C[C@H](n4cc(F)c(=O)[nH]c4=O)O[C@@H]3COP(=O)(O)O[C@@H]3C[C@H](n4cc(F)c(=O)[nH]c4=O)O[C@@H]3COP(=O)(O)O[C@@H]3C[C@H](n4cc(F)c(=O)[nH]c4=O)O[C@@H]3COP(=O)(O)O[C@@H]3C[C@H](n4cc(F)c(=O)[nH]c4=O)O[C@@H]3COP(=O)(O)O[C@@H]3C[C@H](n4cc(F)c(=O)[nH]c4=O)O[C@@H]3COP(=O)(O)O[C@@H]3C[C@H](n4cc(F)c(=O)[nH]c4=O)O[C@@H]3COP(=O)(O)OCCOCCOCCOCCOCCOCCO)[C@H](O)C2O)c(=O)n1 (stereo not given in full) | 41.6% | 53.8% | 64% | 91.4% | 63.9% | 36.8% | 1.32% (active) | 10.2% | 44.7% | 9.25% (active) |
| COc1ccc(COC(=O)CC(C)C)cc1 | 107% | 96.1% | 100% | 106% | 101% | 93% | 97.1% | 96.1% | 87.7% | 99.6% |
| Nc1ncc(-c2ccc(C(F)(F)F)cc2)c(NC2CCCCCC2)n1 | 64.2% | 16.2% | -21.4% (active) | 65.1% | 50.3% | 56.1% | -20.9% (active) | 65.2% | -13.5% (active) | 27.8% |
| CC1=CSC2=NC(c3ccc(Cl)c(Cl)c3)=CC(c3ccc(Cl)cc3)N12 (stereo not given) | 20.5% | 17% | -22.7% (active) | -44% (active) | -47.7% (active) | 14.7% | 99.6% | -46.7% (active) | 18.7% | 0.183% (active) |
| O=C(Cn1ccc(=O)[nH]c1=O)c1ccc([N+](=O)[O-])o1 | 92.3% | 83.6% | 57.8% | 111% | 118% | 105% | 92.7% | 106% | 81.5% | 91.4% |
| O=C(O)CN1C(=O)C=CC1=O | 104% | 96.4% | 97.7% | 107% | 98.9% | 94.4% | 103% | 96.2% | 115% | 106% |
| C#CCn1c(-c2cccc(OCCCCl)c2)nc2c1c(=O)n(C)c(=O)n2C | 65.5% | 12.7% | 84.4% | 75.2% | 104% | 67.1% | 87.3% | 86% | 104% | 52.8% |
| COc1ccc(-c2cn[nH]c2-c2cc(OC)c(OC)c(OC)c2)cc1 | 4.46% (active) | 6.36% (active) | 76.4% | 8.75% (active) | 14.8% | 19.7% | 6.26% (active) | -32% (active) | 49.2% | 3.85% (active) |
| CCC(OC(=O)CC(C)C)c1ccccc1 (stereo not given) | 103% | 99.6% | 110% | 106% | 98.2% | 93.7% | 94.7% | 98.4% | 80.6% | 102% |
| Cc1nc(N)sc1Sc1nc2ccc(Cl)cc2c(=O)n1-c1ccc(Oc2ccccc2)cc1 | 92.5% | 74.4% | 95.1% | 89.3% | 86.4% | 107% | 67.8% | 93.4% | 75.7% | 76.6% |
| CCCCCCCCCCCC(c1ccccc1)N(C)C (stereo not given) | 104% | 78.9% | 107% | 76.7% | 92.5% | 111% | 97.9% | 103% | 103% | 104% |
| COc1c(-c2c3sc(=O)[nH]c3nc3c2c(=O)[nH]n3C(C)C)cc2c(c1OC)OCO2 | 108% | 86% | 80.3% | 108% | 110% | 102% | 88.3% | 94.8% | 99.7% | 93.8% |
| Cc1nn2c(/C=C3/C(=O)Nc4ccc(Cl)cc43)c(-c3ccccc3)nc2s1 | 31.9% | 56.7% | -2.37% (active) | 8.13% (active) | 7.51% (active) | 30.4% | 70.1% | 38.1% | 62.3% | 55.4% |
| CC(=O)c1ccc(NCn2nc(-c3ccc(Cl)cc3)oc2=S)cc1 | 109% | 88.1% | 114% | 87.8% | 117% | 109% | 102% | 95% | 93% | 104% |
| COc1ccc(CCc2nc3cc(-c4c(C)noc4C)ccc3n2CCN2CCOCC2)cc1 | 80.1% | 13.7% | -37.4% (active) | 81.7% | 70.1% | 50.4% | -35% (active) | 90.4% | 12.9% | 20.6% |
| N#CCC1CCCC1 | 127% | 106% | 114% | 104% | 107% | 114% | 90.6% | 111% | 100% | 105% |
| O=C(CCl)N1c2ccccc2Sc2ccc3ccccc3c21 | -90.8% (active) | -0.331% (active) | -43.4% (active) | -72.5% (active) | -33.4% (active) | -59.4% (active) | -2.09% (active) | -60.9% (active) | -36.6% (active) | -52.1% (active) |
| COc1cc(Nc2ccnc(N3CCN(c4ccnc5cc(Cl)ccc45)CC3)n2)cc(OC)c1 | 34.1% | 2.73% (active) | -4.19% (active) | 18.5% | -18.3% (active) | 27.7% | -19.2% (active) | -22.1% (active) | 1.09% (active) | -3.5% (active) |
| COc1cc(-c2nc3ccccc3[nH]2)ccc1OCc1nnc(-c2ccc(Br)cc2)o1 | 84.8% | 57.3% | 67.4% | 76.2% | 87% | 96.8% | 102% | 110% | 97% | 91.9% |
| CCOC(=O)c1cc(-c2ccccc2)nc(N)n1 | 107% | 104% | 111% | 97.4% | 93.7% | 106% | 93.8% | 94.5% | 101% | 108% |
| CCCOCC(O)CNCCN (stereo not given) | 127% | 99.3% | 106% | 97.5% | 110% | 113% | 94.2% | 93.2% | 95.9% | 109% |
| COc1ccc(-c2nnc(SC/C(=N\O)c3ccccc3)o2)cc1 | 100% | 94.2% | 109% | 92.3% | 120% | 95.8% | 101% | 92.7% | 121% | 104% |
